According to ChEMBL document CHEMBL3988442, “University of Dundee, Small-Polar-MMV Screening Library” (2021):
For some of these results: Measured potencies and affinities stand elsewhere.

Assays:
Set-up in all cases: scale not given: direction of the effect not stated beside the values
[1] = biological target: Protein translocase subunit SecA (Escherichia coli (strain K12)) (UniProt P10408); experiment: Assay to Identify E. coli SecA ATPase Inhibitors; assay type: functional; conditions: 30 µM
[2] = biological target: T1, Ubiquitin-activating enzyme e1, putative (Leishmania donovani (strain BPK282A1)) (UniProt E9BSI1); experiment: Leishmania donovani Ubiquitin Activating Enzyme (LdE1); assay type: functional; conditions: 30 µM
T1 sequence (whole entry): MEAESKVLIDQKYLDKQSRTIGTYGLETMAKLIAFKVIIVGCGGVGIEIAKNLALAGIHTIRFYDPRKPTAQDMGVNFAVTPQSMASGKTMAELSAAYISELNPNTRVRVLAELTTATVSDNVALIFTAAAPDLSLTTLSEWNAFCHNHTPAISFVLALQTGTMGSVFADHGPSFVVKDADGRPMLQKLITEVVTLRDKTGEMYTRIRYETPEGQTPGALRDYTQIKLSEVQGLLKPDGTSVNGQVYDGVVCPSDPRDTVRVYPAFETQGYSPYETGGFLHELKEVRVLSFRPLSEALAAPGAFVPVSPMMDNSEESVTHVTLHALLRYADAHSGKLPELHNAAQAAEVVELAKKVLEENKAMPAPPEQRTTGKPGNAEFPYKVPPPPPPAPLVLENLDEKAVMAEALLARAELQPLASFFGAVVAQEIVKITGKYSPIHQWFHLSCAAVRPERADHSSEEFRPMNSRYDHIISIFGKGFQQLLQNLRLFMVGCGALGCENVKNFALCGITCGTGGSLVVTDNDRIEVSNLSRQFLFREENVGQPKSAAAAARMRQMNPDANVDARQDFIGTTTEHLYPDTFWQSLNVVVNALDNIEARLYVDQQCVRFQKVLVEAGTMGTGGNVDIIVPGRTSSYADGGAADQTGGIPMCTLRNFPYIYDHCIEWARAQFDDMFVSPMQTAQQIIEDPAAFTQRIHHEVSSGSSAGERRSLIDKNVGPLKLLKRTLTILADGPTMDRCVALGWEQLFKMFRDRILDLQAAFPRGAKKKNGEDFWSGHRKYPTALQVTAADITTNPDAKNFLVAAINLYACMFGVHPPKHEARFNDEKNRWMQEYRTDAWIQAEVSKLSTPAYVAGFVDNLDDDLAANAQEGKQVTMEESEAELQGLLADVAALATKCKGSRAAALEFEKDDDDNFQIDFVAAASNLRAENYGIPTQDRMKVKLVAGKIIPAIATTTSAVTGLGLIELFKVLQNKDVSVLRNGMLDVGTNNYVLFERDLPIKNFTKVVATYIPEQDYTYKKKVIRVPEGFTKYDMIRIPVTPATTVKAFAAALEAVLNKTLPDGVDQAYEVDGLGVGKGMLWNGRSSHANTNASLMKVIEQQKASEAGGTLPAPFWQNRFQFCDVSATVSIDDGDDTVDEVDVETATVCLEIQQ

[3] = biological target: Sialic acid-binding Ig-like lectin 9 (Homo sapiens) (UniProt Q9Y336); experiment: Hs-Siglec9 ALPHAscreen SOP 20170721; conditions: 10 µM
Trypanosoma cruzi = experiment: Trypanosoma cruzi phosphomannomutase and mannose-1-phosphate guanylyltransferase assay; assay type: functional; conditions: 10 µM
[4] = biological target: T2, Arginase-2, mitochondrial (Homo sapiens) (UniProt P78540); experiment: in vitro enzyme assay to detect the production of urea directly proportional to the activity of Arginase II; assay type: functional; conditions: 33.3 µM; further: in the data most compounds retested in dose-response had high values
T2 sequence (whole entry): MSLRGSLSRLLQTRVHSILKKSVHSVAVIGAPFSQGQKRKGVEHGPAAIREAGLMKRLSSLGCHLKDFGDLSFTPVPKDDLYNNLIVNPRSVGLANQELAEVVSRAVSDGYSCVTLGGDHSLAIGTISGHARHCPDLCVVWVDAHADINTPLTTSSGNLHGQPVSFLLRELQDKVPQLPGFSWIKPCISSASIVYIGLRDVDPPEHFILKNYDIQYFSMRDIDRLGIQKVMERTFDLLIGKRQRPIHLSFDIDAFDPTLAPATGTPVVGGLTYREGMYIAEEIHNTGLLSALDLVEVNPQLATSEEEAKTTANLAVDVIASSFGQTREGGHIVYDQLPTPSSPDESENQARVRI

[5] = biological target: T3, Proteasome subunit beta (Trypanosoma cruzi) (UniProt O96673); experiment: Trypanosoma cruzi proteasome chymotrypsin-like activity (TcProtChymo) assay.; further: in the data most compounds retested in dose-response had high values; assay type: functional; conditions: 9.37 µM
T3 sequence (whole entry): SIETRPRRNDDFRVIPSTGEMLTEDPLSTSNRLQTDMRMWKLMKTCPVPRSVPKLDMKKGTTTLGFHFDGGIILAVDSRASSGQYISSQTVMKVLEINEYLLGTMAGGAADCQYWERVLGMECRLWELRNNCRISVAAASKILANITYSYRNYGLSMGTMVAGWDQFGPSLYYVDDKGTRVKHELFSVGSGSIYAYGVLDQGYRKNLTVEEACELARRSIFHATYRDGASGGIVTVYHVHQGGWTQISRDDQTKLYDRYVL

Homo sapiens = species on record: Homo sapiens; experiment: To identify inhibition of the IFN signalling (Jak-Stat) pathway via expression of an eGFP reporter gene under the control of an IFN-stimulated response element (ISRE) containing MxA promoter.; assay type: functional; conditions: 30 µM
[6] = biological target: T4, Tyrosyl-tRNA synthetase, putative (Trypanosoma cruzi (strain CL Brener)) (UniProt Q4DSP6); experiment: Trypanosoma cruzi tyrosyl tRNA synthetase (TcYRS) _High Tyrosine SOP; assay type: functional; conditions: 30 µM; further: in the data most compounds retested in dose-response had high values
T4 sequence (whole entry): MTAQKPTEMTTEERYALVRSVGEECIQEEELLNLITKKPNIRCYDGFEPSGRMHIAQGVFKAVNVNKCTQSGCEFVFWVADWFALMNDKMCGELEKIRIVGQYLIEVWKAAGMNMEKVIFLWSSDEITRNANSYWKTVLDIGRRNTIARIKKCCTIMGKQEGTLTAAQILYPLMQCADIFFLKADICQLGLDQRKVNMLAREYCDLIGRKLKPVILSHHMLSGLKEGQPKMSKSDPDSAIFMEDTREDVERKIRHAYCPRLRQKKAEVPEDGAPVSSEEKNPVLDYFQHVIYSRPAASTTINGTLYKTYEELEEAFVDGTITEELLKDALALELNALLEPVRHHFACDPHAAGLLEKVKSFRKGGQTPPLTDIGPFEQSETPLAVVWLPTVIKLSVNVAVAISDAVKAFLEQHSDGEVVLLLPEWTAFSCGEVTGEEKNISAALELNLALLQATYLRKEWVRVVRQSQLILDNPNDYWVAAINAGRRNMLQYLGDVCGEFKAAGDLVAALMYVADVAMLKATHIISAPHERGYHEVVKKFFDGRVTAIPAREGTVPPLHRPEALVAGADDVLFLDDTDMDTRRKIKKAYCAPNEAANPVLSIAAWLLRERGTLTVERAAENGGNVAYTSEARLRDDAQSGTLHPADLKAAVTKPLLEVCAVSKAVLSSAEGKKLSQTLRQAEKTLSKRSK

[7] = biological target: T4, Tyrosyl-tRNA synthetase, putative (Trypanosoma cruzi (strain CL Brener)); experiment: Trypanosoma cruzi tyrosyl tRNA synthetase (TcYRS) SOP; assay type: functional; conditions: 30 µM
[8] = biological target: Chromo domain-containing protein 1 (Saccharomyces cerevisiae (strain ATCC 204508 / S288c) (Baker's yeast)) (UniProt P32657); experiment: ScCHD-1 Enzyme Inhibition Assay; assay type: functional; conditions: 30 µM; further: in the data most compounds retested in dose-response had high values
Chain of Chromo domain-containing protein 1 (Saccharomyces cerevisiae (strain ATCC 204508 / S288c) (Baker's yeast)) (P32657 whole entry, the tested form may be a part): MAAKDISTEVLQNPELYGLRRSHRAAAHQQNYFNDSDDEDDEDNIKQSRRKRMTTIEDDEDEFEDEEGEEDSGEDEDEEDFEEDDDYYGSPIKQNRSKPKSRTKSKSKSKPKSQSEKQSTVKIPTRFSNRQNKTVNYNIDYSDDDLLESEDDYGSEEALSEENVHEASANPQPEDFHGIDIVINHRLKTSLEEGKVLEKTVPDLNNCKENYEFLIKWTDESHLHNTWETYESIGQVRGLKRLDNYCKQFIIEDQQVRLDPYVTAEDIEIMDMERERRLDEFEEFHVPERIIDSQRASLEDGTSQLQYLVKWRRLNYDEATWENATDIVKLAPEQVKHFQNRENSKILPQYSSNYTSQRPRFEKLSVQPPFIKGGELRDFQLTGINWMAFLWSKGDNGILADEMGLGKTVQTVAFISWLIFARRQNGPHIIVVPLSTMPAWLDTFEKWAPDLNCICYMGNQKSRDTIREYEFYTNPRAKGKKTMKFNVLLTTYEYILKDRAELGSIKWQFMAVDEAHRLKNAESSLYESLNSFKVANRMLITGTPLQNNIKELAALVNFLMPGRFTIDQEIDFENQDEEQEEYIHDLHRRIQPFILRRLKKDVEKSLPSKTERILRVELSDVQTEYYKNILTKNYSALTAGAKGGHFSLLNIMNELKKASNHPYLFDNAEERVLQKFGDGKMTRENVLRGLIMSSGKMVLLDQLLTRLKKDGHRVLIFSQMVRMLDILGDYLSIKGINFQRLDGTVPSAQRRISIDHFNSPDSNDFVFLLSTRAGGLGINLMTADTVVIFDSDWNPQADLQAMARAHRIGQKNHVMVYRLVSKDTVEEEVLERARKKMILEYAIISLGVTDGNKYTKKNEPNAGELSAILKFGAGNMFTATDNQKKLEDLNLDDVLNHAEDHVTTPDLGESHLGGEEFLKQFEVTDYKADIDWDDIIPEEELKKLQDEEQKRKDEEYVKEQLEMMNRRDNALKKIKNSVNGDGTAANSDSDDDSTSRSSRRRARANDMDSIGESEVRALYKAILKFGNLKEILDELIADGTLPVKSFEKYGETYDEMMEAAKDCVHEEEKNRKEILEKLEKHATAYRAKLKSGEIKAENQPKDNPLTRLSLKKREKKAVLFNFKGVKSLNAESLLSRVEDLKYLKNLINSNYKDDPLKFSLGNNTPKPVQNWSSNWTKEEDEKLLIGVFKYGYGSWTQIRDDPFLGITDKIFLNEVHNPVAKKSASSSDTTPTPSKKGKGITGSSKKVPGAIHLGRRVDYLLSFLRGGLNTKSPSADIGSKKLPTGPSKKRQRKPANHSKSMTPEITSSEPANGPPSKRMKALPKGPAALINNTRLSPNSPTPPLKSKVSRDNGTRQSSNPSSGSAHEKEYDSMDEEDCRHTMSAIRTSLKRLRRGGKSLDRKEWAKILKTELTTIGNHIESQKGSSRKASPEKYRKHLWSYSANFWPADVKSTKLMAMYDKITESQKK

Chain of Sialic acid-binding Ig-like lectin 9 (Homo sapiens) (Q9Y336 whole entry): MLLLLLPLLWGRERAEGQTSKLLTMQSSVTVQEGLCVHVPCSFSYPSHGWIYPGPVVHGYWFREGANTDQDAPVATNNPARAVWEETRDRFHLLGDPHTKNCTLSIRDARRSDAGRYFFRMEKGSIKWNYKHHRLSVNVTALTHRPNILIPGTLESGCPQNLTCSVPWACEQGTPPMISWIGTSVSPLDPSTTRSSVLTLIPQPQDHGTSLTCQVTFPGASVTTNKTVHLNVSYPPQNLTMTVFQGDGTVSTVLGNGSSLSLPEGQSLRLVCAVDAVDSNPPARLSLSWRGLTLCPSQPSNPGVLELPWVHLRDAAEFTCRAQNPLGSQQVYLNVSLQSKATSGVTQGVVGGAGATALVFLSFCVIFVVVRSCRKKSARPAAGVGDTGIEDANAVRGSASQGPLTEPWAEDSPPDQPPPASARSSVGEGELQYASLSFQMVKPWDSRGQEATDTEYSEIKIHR
Chain of Protein translocase subunit SecA (Escherichia coli (strain K12)) (P10408 whole entry): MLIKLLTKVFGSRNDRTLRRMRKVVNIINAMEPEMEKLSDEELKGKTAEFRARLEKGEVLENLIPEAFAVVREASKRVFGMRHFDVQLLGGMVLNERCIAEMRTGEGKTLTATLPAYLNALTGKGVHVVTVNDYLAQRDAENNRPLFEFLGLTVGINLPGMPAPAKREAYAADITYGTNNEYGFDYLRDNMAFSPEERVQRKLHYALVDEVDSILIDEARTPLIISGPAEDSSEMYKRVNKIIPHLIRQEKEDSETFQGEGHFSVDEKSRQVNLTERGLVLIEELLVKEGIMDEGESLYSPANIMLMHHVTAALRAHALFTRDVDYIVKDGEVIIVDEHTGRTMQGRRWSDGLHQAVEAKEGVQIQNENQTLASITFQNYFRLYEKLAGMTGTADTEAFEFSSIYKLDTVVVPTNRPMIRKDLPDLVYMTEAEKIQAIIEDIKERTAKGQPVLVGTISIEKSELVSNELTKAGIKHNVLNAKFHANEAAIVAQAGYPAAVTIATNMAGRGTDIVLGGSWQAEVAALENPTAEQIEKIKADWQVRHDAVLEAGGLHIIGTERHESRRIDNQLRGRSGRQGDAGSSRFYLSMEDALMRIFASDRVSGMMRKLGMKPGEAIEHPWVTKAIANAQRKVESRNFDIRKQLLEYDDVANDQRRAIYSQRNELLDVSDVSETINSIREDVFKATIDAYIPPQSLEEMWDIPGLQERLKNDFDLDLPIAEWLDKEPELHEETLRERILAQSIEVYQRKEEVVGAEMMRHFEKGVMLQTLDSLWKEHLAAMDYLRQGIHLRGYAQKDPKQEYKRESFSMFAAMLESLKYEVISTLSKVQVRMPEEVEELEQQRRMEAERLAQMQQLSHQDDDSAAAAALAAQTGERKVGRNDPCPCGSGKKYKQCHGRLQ

SMILES	Percent Effect [1] [%]	Percent Effect [2] [%]	Percent Effect [3] [%]	Percent Effect (Trypanosoma cruzi) [%]	Percent Effect [4] [%]	Percent Effect [5] [%]	Percent Effect (Homo sapiens) [%]	Percent Effect [6] [%]	Percent Effect [7] [%]	Percent Effect [8] [%]
c1cnnc(N2CCCC2CNCc2nc(C3CC3)no2)c1 (stereo not given)	-0.891	-7.69	1.93	12.1	1.64	1.11	-18.5	6.22	6.02	8.01
Cc1cc(OCC(=O)N2CCCC(c3noc(C)n3)C2)no1 (stereo not given)	2.24	13.3	-8.66	-4.62	4.88	19.8	17.5	-0.526	2.56	-9.02
CCCc1nc(C)c(C(=O)NCCN2CCN(CC)CC2)s1	-3.24	0	11.4	0.56	-2.25	-1.23	5.53	6.86	9.41	3.6
Cc1ccc(C(=O)N2C[C@H]3CCC[C@@]3(COCc3cccnc3)C2)s1	-4.31	6.49	-5.03	-4.38	1.22	15.4	3.36	5.79	5.13	5.28
COc1ccc(F)cc1C(=O)N(C)Cc1cc(C)on1	-0.183	15.4	-5.44	-1.22	-0.41	14.1	21.1	2.39	13.2	-1.49
Cc1ncc(-c2ccnc(N3CCCCC3)n2)c(=O)[nH]1	-0.483	8	1.07	-8.84	-0.887	9.07	21.2	0.526	5.13	-11.6
Cc1nc(C)n(CC2CCCN2Cc2nc3ccccc3n2C)n1 (stereo not given)	-5.84	10.7	7.93	1.81	3.55	17.6	8.44	1.58	12.8	-12.7
CS(=O)(=O)N1CCC(c2nnc3ccc(C(=O)N4CCCC4)cn23)C1 (stereo not given)	-4.16	-42.9	-5.27	-3.8	-2.02	16.9	6.07	0.526	5.13	-3.44
CC(NC(=O)CN(C)S(C)(=O)=O)c1nnc2n1CCCCC2 (stereo not given)	1.95	13	1.1	-4.48	-15	17.2	26.4	-0.98	4.71	-8.79
CNC(=O)CN1CCCC12CCN(C(=O)c1ccc(F)cc1)CC2	-1.29	1.3	-0.371	-6.75	3.2	8.33	22.8	-0.966	-5	-4.71
CNc1cc(C2CCCN2C(=O)c2ccc3oc(=O)n(C)c3c2)ccn1 (stereo not given)	-1.24	14.7	1.42	-3.94	-1.33	11.3	-1.54	0	7.5	-22.1
CCc1ncc2c(n1)CN(CC(=O)Nc1ccc(Cl)cn1)CC2	-4.26	-2.67	4.13	1.21	2.66	4.83	4.95	8.95	7.69	-9.89
CN(CC1CCCCC1)C(=O)c1ccc(-n2ncc(C#N)c2N)cc1	-0.675	2.6	-3.53	-9.33	-9.22	7.37	48.7	4.9	16.5	-3.77
CCn1ccnc1CN(C)CC1CCCN1c1cccnn1 (stereo not given)	-2.58	2.67	-5.89	0	0.887	20.8	6.16	5.79	12.8	-11.5
CCc1nccn1-c1cncc(C2CCCN2Cc2ccc(F)cc2)n1 (stereo not given)	-7.77	4	1.71	1.97	0.443	-0.328	35.7	4.23	5	-27.1
Cc1noc(Cl)c1CCC(=O)N1CCc2sccc2C1	-5.38	18.7	4.18	0.201	-2.22	22.8	25.1	5.79	17.9	-10.9
Cc1c(CN2CCCC(c3[nH]ncc3S(C)(=O)=O)C2)cnn1C (stereo not given)	-2.55	22.7	-0.226	3.94	-5.75	12.5	11.7	3.17	17.5	-24.1
CN(C)S(=O)(=O)N1CCCC(c2cccc(Cc3ccccc3)n2)C1 (stereo not given)	-0.482	6.67	-7.39	-6.31	-5.31	14.4	58.5	-5.29	0	-8.36
COc1ccc(CNC(=O)N2CCC(Cc3cnn(C)c3)C2)cc1C (stereo not given)	-1.91	7.69	-4.56	8.36	4.92	11.2	10.9	0.478	13.2	-4.08
COc1ccc(CC(=O)N2CCc3nnc(N(C)C)cc3C2)cc1F	-3.64	12.8	-2.71	-1.97	1.23	17.7	20.5	5.26	6.02	-0.877
CCC1CN(C(=O)c2ccccc2N2CCCC2)CCN1C(C)C (stereo not given)	-7.26	5.41	-0.153	-4.75	-5.94	5.31	-3.97	3.72	-7.32	-5.34
CN(C)c1cc(C(=O)N2CCCN(Cc3cscn3)CC2)ccn1	-2	7.79	1.09	2.05	6.76	-4.39	1.34	6.86	16.5	-5.32
